Screening data (PubChem)
Shown is part of a subset that was picked to be rich in hits.
Sfp inh = inhibitors of Bacillus subtilis Sfp phosphopantetheinyl transferase; Q9F4F7; Biochemical Sfp PPTase activity, qHTS; Potency, µM, usual class: inhibitors; 310,000 compounds, 3.5% hits;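 note: the enzyme is Sfp with the accession as filed and its product quenches rhodamine fluorescence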
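Fluorescence-quenching assay with 15 nM Sfp, 5 uM rhodamine-CoA and 12.5 uM BHQ-2-labelled ybbR peptide in pH 7.6 Hepes/MgCl2 buffer. Enzyme was pre-incubated with compound for 15 min at room temperature. Rate was taken from the 30-min fluorescence change (525/598 nm).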
VDR inh = vitamin D3 receptor (human) inhibition | VDR-SRC2-3 peptide fluorescence polarization, 2 h | Potency, µM, usual class: inhibitors | 400,000 compounds, 0.93% hits
Target sequence (P11473 whole entry, looked up): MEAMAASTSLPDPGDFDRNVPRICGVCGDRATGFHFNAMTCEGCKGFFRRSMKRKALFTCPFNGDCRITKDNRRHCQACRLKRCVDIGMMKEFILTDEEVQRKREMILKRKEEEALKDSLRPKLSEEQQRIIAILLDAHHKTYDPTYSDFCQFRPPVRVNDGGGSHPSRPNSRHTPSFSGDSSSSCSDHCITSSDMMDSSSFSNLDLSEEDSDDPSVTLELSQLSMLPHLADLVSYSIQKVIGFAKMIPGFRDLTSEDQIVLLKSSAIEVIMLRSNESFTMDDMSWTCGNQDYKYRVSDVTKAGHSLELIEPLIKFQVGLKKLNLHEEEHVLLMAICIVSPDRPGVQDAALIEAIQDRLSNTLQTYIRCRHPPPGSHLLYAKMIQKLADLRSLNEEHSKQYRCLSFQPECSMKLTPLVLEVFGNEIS
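Fluorescence polarization assay measuring small-molecule disruption of VDR binding to the coregulator peptide SRC2-3. Compounds were pin-transferred (23 nl) into the reagent mix and incubated 2 h at room temperature before reading.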
GRP78 ERSR act = inducers of ER stress response in human glioma cells; U87-MG GRP78 promoter luciferase reporter, 16 h; Potency, µM, most hits filed as activators; 420,000 compounds, 0.02% hits; AID 602332; note: series mostly up to about 76 µM; nearly all actives have a fitted effect of over 35% in size
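ERSR induction read as luciferase luminescence (Bright-Glo, 10 min at room temperature) in stably transfected human U87-MG glioma cells exposed to compounds for 16 h, using GRP78 as sensor.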
12-LOX inh = ALOX12 (human) lipoxygenase inhibition | P18054 | purified 12hLO, xylenol orange hydroperoxide absorbance | Potency, µM (highest dose often 108 µM), actives largely listed as inhibitors | 580,000 compounds, 1.1% hits | AID 1671190
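Purified human 12hLO at 150 nM in 25 mM Hepes, 0.01% Triton X-100, pH 7.0, preincubated 15 min at room temperature with compound. Reaction started with 40 uM arachidonic acid, 30 min at room temperature. Hydroperoxide measured by Fe-xylenol orange, 573/405 nm absorbance ratio.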
G9a inh = inhibitors of human histone lysine methyltransferase G9a | Q96KQ7 | G9a H3K9 monomethylation, AlphaScreen, 2 h | Potency, µM (series often up to 102 µM), hits mostly inhibitors | 350,000 compounds, 8.8% hits; note: nearly all actives have a fitted effect of over 75% in size
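Methyltransferase reactions run at room temperature for 2 h (20 nM enzyme, 500 nM biotin-H3K9 peptide, 20 uM SAM) after a 15 min compound preincubation; product detected by AlphaScreen beads and anti-H3K9me1 antibody.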
A number is an active result; 0 = inactive; ? = inconclusive; - = no result given; ! = a repeat was not active; [ ] = dose if it differs, or a comment. Calls come from the whole dose curve; as a rule, active = well fitted curve in the direction sought with a large enough effect; inconclusive = small, poorly fitted or top-dose-only effect, or another doubt; inactive = no such curve, though single readings can be large; an effect the other way counts as inactive or inconclusive.

SMILES	Sfp inh	VDR inh	GRP78 ERSR act	12-LOX inh	G9a inh
COc1cccc(C(C[N+](=O)[O-])c2c(C)[nH]n(-c3ccccc3)c2=O)c1 (stereo not drawn)	28µM	?	0	0	10µM
Cc1ccc(N/N=C/C=C/c2ccccc2[N+](=O)[O-])c(C)c1	-	-	-	16µM	-
CCOC(=O)c1nc(N(C)c2cc(C)ccc2C)c2ccccc2n1	-	-	-	0	-
O=C(NCC1CCCO1)/C(=C\c1ccccc1)NC(=O)c1ccccc1 (stereo not drawn)	0	0	0	0	-
COc1ccc(/C=N/NC(=S)Nc2cccc(C(=O)O)c2)cc1	0	0	0	?	0
O=C(NCCc1c[nH]c2ccccc12)[C@@H]1C[C@H]1[C@@H](NP(=O)(c1ccccc1)c1ccccc1)c1ccccc1	0	-	-	-	79µM
Cc1ccc(-c2c(C)nn3c(N4CCN(C)CC4)cc(C)nc23)cc1	-	-	-	0	-
C/C(=N/NS(=O)(=O)c1cccc([N+](=O)[O-])c1)c1ccc2c(c1)OCO2	0	0	0	0	31.6µM
Cc1cc(NC(=O)C(C)Sc2nnc3c(Cl)cc(Cl)cn23)on1 (stereo not drawn)	-	-	-	0	-
O=C(C1CCCN(Cc2ccccc2[N+](=O)[O-])C1)N1CCCC1 (stereo not drawn)	0	0	0	?	8.9µM
CCOC(=O)[C@H](CCc1ccccc1)N[C@@H](C)C(=O)N1[C@@H](C(=O)O)C[C@@H]2CCC[C@@H]21	-	-	-	0	-
COc1cccc(CN2CCC(C(=O)N3CCN(c4ccccc4F)CC3)CC2)c1	0	0	0	0	10µM
O=C(NCc1n[nH]c(=S)n1-c1ccc(Cl)c(Cl)c1)c1ccc(S(=O)(=O)N2CCCCC2)cc1	0	0	0	?	8.9µM
COc1ccc(C(=O)OCc2ccc(Cl)cc2)c(OC)c1OC	-	-	-	0	-
COc1ccc(N2CCN(C(=O)C3CCCN(S(=O)(=O)c4c(C)noc4C)C3)CC2)cc1 (stereo not drawn)	0	0	0	0	31.6µM
Cc1cccc(C)c1NC(=S)N/N=C1\CC2CC=CC12 (stereo not drawn)	?	?	0	0	13µM
CC1CCC/C(=N\NC(=S)NCc2ccccc2)C1 (stereo not drawn)	0	0	0	0	8.91µM
Cc1cc2c(c(=O)n1Cc1cccnc1)C(c1cccs1)C(C#N)=C(N)O2 (stereo not drawn)	79µM	0	0	0	0[0.501 µM]
CCOC(=O)N1CCN(CC(=O)c2c[nH]c3ccc(F)cc23)CC1	0	-	-	-	50µM
CC(C)NCC(O)c1cc(O)cc(O)c1 (stereo not drawn)	0	0	0	0	25.1µM!
CCCCCCCCS(=O)CCC(=O)O (stereo not drawn)	0	0	0	25.1µM	22.4µM
O=C(Nc1sc2c(c1C(=O)O)CCC2)C(=O)N1CCOCC1	79.4µM	0	0	0	39.8µM
Nc1c(C(=O)Nc2nccs2)sc2nc(-c3cccs3)cc(C(F)(F)F)c12	0	0	0	0	0
O=c1[nH]c(/C=C\c2ccc(O)c(O)c2)nc(O)c1[N+](=O)[O-]	45µM	0	0	?	40µM
COCCn1c(SCC(=O)c2ccc(Cl)cc2)nnc1C(C)C	79µM	?	0	?	11µM
SMILES	Sfp inh	VDR inh	GRP78 ERSR act	12-LOX inh	G9a inh
O=[N+]([O-])c1cc(C(F)(F)F)cc([N+](=O)[O-])c1NCc1cccnc1	0	0	0	0	50.1µM
S=c1[nH]cnc2sc(-c3ccccc3)cc12	0	0	0	0	35µM
Fc1cc(F)cc(Cc2nc3nccc(-c4ccccc4)n3n2)c1	-	-	-	0	-
COc1ccccc1-c1nc(C(=O)NCCc2ccc(Cl)cc2)n2ccncc12	-	-	-	0[6.33 µM]	-
O=C(O)C1CCCCC1C(=O)NCCc1c[nH]c2ccccc12 (stereo not drawn)	0	0	0	0	0[12.7 µM]
CC(C)CNC(=O)C1Nc2ccccc2C2C=CCC12 (stereo not drawn)	-	?	0	0	-
COc1ccc(C2C(C#N)=C(C)NC3=C2C(=O)c2ccccc23)cc1 (stereo not drawn)	0	0	0	?	?
CCN1C(=O)[C@H]2[C@@H](c3ccc(-c4cccc(Cl)c4)c(OC)c3)N3CCC[C@@]3(C(=O)OC)[C@H]2C1=O	-	0	0	50µM	-
Cc1ccc(-n2cccc2CC(=O)NC2CCCC2)cc1	-	-	-	0	-
Cc1cc(C)c(NC(=O)CNC(=O)c2cc(C3CC3)nn2-c2ccccc2)c(C)c1	-	0	0	0	0
S=C(NCCCN1CCOCC1)N1CCN(c2nc(-c3ccccc3)cs2)CC1	45µM	0	0	0	56µM
COc1cccc(CC(=O)NCc2nnc3c(-c4nc(C(C)C)no4)cccn23)c1	-	-	-	0	-
Cn1c(=O)c2c(nc(N3CCOCC3)n2Cc2cccc(C(F)(F)F)c2)n(C)c1=O	-	-	-	0	-
